Experimental data as given in PubChem BioAssay (NCI).
About 79,000 compounds went through this panel and 15% of them were active in at least one assay; those are over-represented in the sample as a whole. Calls of active or inactive are those of the source. No stated cut-off is given here; in the data, active means growth inhibition above about 70%; inactive means the rest.

Tests used:
[1] = NCI Yeast Anticancer Drug Screen. Data for the rad50 strain (AID 155);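 further: 0% = growth of vehicle-only cultures of the same strain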; settings: S. cerevisiae rad50 strain growth inhibition; at 50.0 µM; hits give high values
How it was run: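 A DNA repair-deficient yeast mutant serves as the test organism; compound-induced growth inhibition is calculated against vehicle-treated cells.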

[2] = NCI Yeast Anticancer Drug Screen. Data for the mec2-1 strain (AID 157); settings: S. cerevisiae mec2-1 strain, at 50.0 µM, hits give high values
How it was run: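 Growth inhibition is read against vehicle-treated controls after compound exposure of the mec2-1 yeast strain, which is defective in DNA damage repair or cell cycle control.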

[3] = NCI Yeast Anticancer Drug Screen. Data for the sgs1 mgt1 strain (AID 161);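 further: 0% = growth of cultures given vehicle only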; settings: S. cerevisiae sgs1 mgt1 strain, at 50.0 µM, hits give high values
How it was run: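 Percent growth inhibition was derived by comparing compound-exposed mutant yeast with vehicle-exposed cultures. The strain carries alterations in DNA damage repair.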

[4] = NCI Yeast Anticancer Drug Screen. Data for the cln2 rad14 strain (AID 165);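 further: 0% = growth equal to vehicle treated cultures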; settings: S. cerevisiae cln2 rad14 strain, at 50.0 µM, hits give high values
How it was run: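 Growth inhibition, relative to vehicle-treated controls, is the read-out. The test organism is a yeast strain with defined genetic alterations, cln2 rad14.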

[5] = NCI Yeast Anticancer Drug Screen. Data for the bub3 strain (AID 167); settings: S. cerevisiae bub3 mutant strain, at 50.0 µM, hits give high values
How it was run: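 Inhibition values come from growth of compound-treated mutant yeast normalised to vehicle-treated controls.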

[6] = NCI Yeast Anticancer Drug Screen. Data for the mlh1 rad18 strain (AID 175); settings: S. cerevisiae mlh1 rad18 strain growth inhibition; at 50.0 µM; hits give high values
How it was run: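 Cells of a genetically altered yeast strain, deficient in DNA damage repair, were treated with compound. Their growth was then compared with that of vehicle-treated cultures to give inhibition.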

Measured: growth inhibition

Cc1cc(NS(=O)(=O)c2ccc(NC(=O)c3cccc4c(N)c5ccccc5nc34)cc2)no1
inactive: [1] 34.1% | [2] 14.9% | [3] 29.3% | [4] 39.5% | [5] 3.85% | [6] 37%

N#CCCN(C(=O)COc1ccc(Cl)cc1Cl)C1CCCCC1
active: [1] 85% | [2] 87.7% | [3] 73% | [4] 87.2% | [5] 89.3% | [6] 95%

CC1NCCC(CC(=O)O)C1CC(=O)O (configuration not stated)
inactive: [1] -7.55% | [2] -26% | [3] 1.75% | [4] -41.1% | [5] -26.8% | [6] -10.3%

NCCCCCCCCCCCCN
inactive: [1] -6.15% | [2] -11.8% | [3] -0.3% | [4] -37.2% | [5] -13.5% | [6] 19%

CN(C)C1=Nc2ccccc2C(=S)N2CSCC12 (configuration not stated)
inactive: [1] -29% | [2] -37.1% | [3] -16.9% | [4] -12.2% | [5] -63.8% | [6] -20.3%

O=C1OC2c3ccccc3C3CC(=O)C2C13 (configuration not stated)
inactive: [1] 10.2% | [2] -5.7% | [3] 9.35% | [4] 6.25% | [5] 1.25% | [6] 7.65%

C/C=C(/C)C(=O)O[C@H]1C[C@@H]2[C@@H](O)c3occ(C)c3C[C@]2(C)[C@@H](C)C1
active: [1] 91% | [2] 92.4% | [3] 91.6% | [4] 90% | [5] 90.8% | [6] 90.2%

COc1ccccc1NC(=O)/C(=C/C1CC(=O)NC1=S)C(C)=O (configuration not stated)
inactive: [1] -18.6% | [2] -9.4% | [3] -18.6% | [4] 15.5% | [5] 12% | [6] -7.4%

C=C(C)C(=O)N1c2ccc(OC)cc2CC1C(=O)OCC (configuration not stated)
inactive: [1] -1.6% | [2] 16.6% | [3] 7.05% | [4] 12.8% | [5] 15.8% | [6] 4.55%

COC(=O)c1ccc(N(C)CC/C(CNc2nc(N)[nH]c(=O)c2[N+](=O)[O-])=N\NC(N)=O)cc1
inactive: [1] 9.35% | [2] 10.6% | [3] -2.4% | [4] 6.25% | [5] -7.55% | [6] -4.15%

Nc1ncc(Cl)cn1
inactive: [1] 19.6% | [2] -21.4% | [3] 8% | [4] -25.2% | [5] -22.3% | [6] -23.6%

CC1(C)S[C@@H]2[C@H](NC(=O)/C=C/c3ccccc3)C(=O)N2[C@H]1C(=O)O
inactive: [1] 15.3% | [2] 9.5% | [3] 9.2% | [4] 0.6% | [5] 25.6% | [6] -5.5%

CCCOC(=O)NC(C)C(=O)NC(CCC(=O)NC(CCCC(N)C(=O)O)C(=O)NC(C)C(=O)O)C(=O)O (configuration not stated)
inactive: [1] -20.8% | [2] -19.9% | [3] -37.6% | [4] -9.25% | [5] 21.6% | [6] -10.8%

O=C1C2=C(c3ccccc31)C(c1ccc([N+](=O)[O-])cc1)NC(=S)N2 (configuration not stated)
inactive: [1] 5.6% | [2] 8.7% | [3] 1.8% | [4] 9.8% | [5] -3.6% | [6] 32.5%

O=C(Nc1ccc(CCO)cc1)Nc1ccc(Cl)cc1[N+](=O)[O-]
inactive: [1] -6.35% | [2] 34.9% | [3] 25.8% | [4] -18.7% | [5] 21.6% | [6] 17.6%

CCCCCCCNC(=O)C(Cl)Cl
inactive: [1] 7.85% | [2] -16.8% | [3] -6.65% | [4] -2.55% | [5] 39.8% | [6] 7.4%

O=C(Cc1ccccn1)c1cccnc1
inactive: [1] -1.15% | [2] -9.7% | [3] -4.75% | [4] -27.2% | [5] -17% | [6] -4.25%

CC12CCC(Cl)(CC1O)C2(C)C (configuration not stated)
inactive: [1] 1.9% | [2] 11.6% | [3] 1.15% | [4] 2.05% | [5] -6.9% | [6] -1.05%

CC1=C(C(=O)Nc2ccccc2C)C(c2ccc(N(C)C)cc2)C(C(=O)Nc2ccccc2C)=C(C)N1
inactive: [1] -27% | [2] -20% | [3] -17.4% | [4] -11.2% | [5] -8.95% | [6] -13.8%

CCNc1ccc(N=Nc2ccc(-c3ccc(N=Nc4ccc(NCC)c5ccccc45)c(OC)c3)cc2OC)c2ccccc12
inactive: [1] -1.15% | [2] 18.1% | [3] 5.55% | [4] 23.3% | [5] 26.9% | [6] 36%

NC(=O)C(=O)c1cc(Cl)c(Cl)c(Cl)c1Cl
inactive: [1] -12.3% | [2] -13.5% | [3] 12.4% | [4] -9% | [5] -5.15% | [6] -4.15%

O=C(NNC(=O)C(Oc1ccccc1)c1ccccc1)C(Cl)Cl (configuration not stated)
inactive: [1] -9.5% | [2] 4.55% | [3] 0.55% | [4] -2.45% | [5] 10.3% | [6] 5.9%

[O-]/[N+](=C\c1ccc(OCc2ccccc2)cc1)c1ccccc1
inactive: [1] 16.5% | [2] -18.4% | [3] -20.7% | [4] -2.65% | [5] -4.25% | [6] -13.5%

O=c1[nH][nH]c(=O)c(Cl)c1Cl
inactive: [1] 1.55% | [2] 1.6% | [3] -17.5% | [4] 0.25% | [5] -0.85% | [6] 13.3%

Cc1cc(-c2ccccc2)nc(Nc2nc3ccccc3o2)n1
inactive: [1] 9.2% | [2] 1.1% | [3] 10.6% | [4] 6.35% | [5] -9.45% | [6] -2.3%

CCCCCCCC(=O)OC(CC)CCCC (configuration not stated)
inactive: [1] 5.25% | [2] -9.9% | [3] 1.5% | [4] 8.35% | [5] 3.6% | [6] -1.2%

N#Cc1c(O)cc(=O)n2c1[nH]c1ccccc12
inactive: [1] -15.2% | [2] -24.3% | [3] -22% | [4] -10.3% | [5] 10.5% | [6] -4.15%

CCOC=C(C(=O)OCC)C(=O)OCC
inactive: [1] 22.1% | [2] -7.45% | [3] -6.5% | [4] -1% | [5] -10.6% | [6] 15.6%

Cc1ccc(CC(=S)N2CCOCC2)cc1
inactive: [1] 19.8% | [2] 24.2% | [3] 10.8% | [4] 10.9% | [5] 25.2% | [6] 16.6%

COc1ccc(C2SCC(=O)N2NC(=O)c2ccc(NC(C)=O)cc2)cc1 (configuration not stated)
inactive: [1] -50% | [2] -49.5% | [3] -62.5% | [4] -8.9% | [5] -21.7% | [6] -61.5%

CCOC(=O)N(C)C(=C(F)F)C(F)(F)F
inactive: [1] 9.1% | [2] -0.1% | [3] 10.8% | [4] 33.6% | [5] 12.4% | [6] -26.1%

O=C(SCSC(=O)c1ccccc1)c1ccccc1
inactive: [1] -11.3% | [2] 10.9% | [3] -4.75% | [4] -18.5% | [5] 32.8% | [6] 2%

Cc1c2c(=O)oc3ccc(Cl)cc3c2nn1-c1ccccc1
inactive: [1] -13.9% | [2] -9.4% | [3] -11.8% | [4] -7.8% | [5] -25.7% | [6] -9.65%

CCCCCCCCCCCCSC1=C(OC)C(=O)C(OC)=C(OC)C1=O
inactive: [1] 33.5% | [2] 13.8% | [3] 26.6% | [4] -5.2% | [5] -1.35% | [6] 16.5%

O=C1c2ccccc2C2(c3ccccc3)C=NNC12c1ccccc1 (configuration not stated)
inactive: [1] 21.5% | [2] 6.9% | [3] 18.2% | [4] 4.4% | [5] 55.5% | [6] 25.1%

COc1ccc(C2(C(OC)OC)NC(=O)NC2=O)cc1 (configuration not stated)
inactive: [1] -26.8% | [2] -4.1% | [3] -8.8% | [4] 35.4% | [5] -0.7% | [6] -8.85%

Nc1ccc([N+](=O)[O-])c(C(F)(F)F)c1
inactive: [1] 14.1% | [2] -33.6% | [3] 4.25% | [4] -14.4% | [5] -6.55% | [6] 22.6%

CN=C1c2ccccc2C(=O)c2c1c(O)n(C)c2O
inactive: [1] 3.05% | [2] -8.45% | [3] 0.9% | [4] 1.4% | [5] -2.75% | [6] -1%

Cc1ccc2c(c1)-c1nc3nnnn3nc1C(C)(C)O2
inactive: [1] 21% | [2] 6.8% | [3] 34% | [4] -6.85% | [5] 15.1% | [6] 26.8%

CCN(CC)CC(=N)N(CC)c1ccccc1
inactive: [1] 26.5% | [2] 6.95% | [3] 4.7% | [4] 11.9% | [5] 23.8% | [6] 28.5%

CCOC(=O)c1c(NN)n[nH]c1C
inactive: [1] 8.95% | [2] 13.2% | [3] 24.4% | [4] 4% | [5] 7.1% | [6] 8.85%

Cc1cccc(CC(CC(=O)O)C(=O)O)c1 (configuration not stated)
inactive: [1] 4.85% | [2] 9.45% | [3] -1.85% | [4] 11.6% | [5] -2.45% | [6] 1.4%
